In the library only some 1.2% were active in any assay of this set; here they are far more common.
S1P2 blocker = antagonists of human S1P2 receptor; cell-based S1P2 antagonist assay, inhibition at 5 uM; inhibition, % at 5 µM; hit rate 0.21% among 97,000; AID 736; in the data active = inhibition above about 45%;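 also: CRE beta-lactamase reporter cells expressing human S1P2 stimulated with S1P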
Target sequence (O95136 whole entry, looked up): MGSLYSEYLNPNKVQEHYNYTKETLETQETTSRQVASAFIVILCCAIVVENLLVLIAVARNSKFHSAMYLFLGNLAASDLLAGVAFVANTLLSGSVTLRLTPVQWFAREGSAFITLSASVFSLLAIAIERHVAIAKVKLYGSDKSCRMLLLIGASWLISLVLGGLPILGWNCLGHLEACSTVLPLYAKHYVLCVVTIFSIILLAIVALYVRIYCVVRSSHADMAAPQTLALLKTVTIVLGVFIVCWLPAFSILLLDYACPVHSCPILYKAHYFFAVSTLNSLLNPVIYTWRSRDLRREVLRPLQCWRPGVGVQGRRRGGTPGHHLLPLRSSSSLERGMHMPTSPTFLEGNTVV
GALR2 agonist = agonists of human galanin receptor 2 (GALR2); activation, % (concentration not given with the values); GALR2-expressing cells, agonist activation read-out; hit rate 0.48% among 140,000; in the data active = activation above about 5%, passing the limit was not always enough
GALR2 blocker = antagonists of human galanin receptor 2 (GALR2). hit rate 0.39% among 140,000. inhibition, % at 4 µM. GALR2-expressing cells, antagonist mode; in the data active = inhibition above about 27%;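 also: cells stimulated with galanin 1-16 at roughly its EC80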
S1P2 ag = agonists of human S1P2 receptor; hit rate 0.46% among 97,000; AID 729; activation, % at 4.5 µM; O95136; S1P2-expressing cell line, agonist reporter read-out; in the data active = activation above about 16%
Large screens that a line does not name were inactive.

N#CCCN(C(=O)Nc1ccc(Cl)c(Cl)c1)c1ccccc1	none (no result: S1P2 blocker, S1P2 ag)
Cc1ccc(S(=O)(=O)N2CCN(c3ccc4nnc(-c5ccccc5)n4n3)CC2)cc1	none
CCOC(=O)C1=C(C)N(CCCC(=O)O)C(=O)NC1c1ccccc1OS(=O)(=O)c1ccc(C)cc1 (stereo not given)	none (no result: S1P2 blocker, S1P2 ag)
O=C(CSc1nc2c(c(=O)n1-c1ccc(Cl)cc1)SCC2)N1CCOCC1	S1P2 ag 21
CCOC(=O)c1[nH]c2c(c1C)C(=O)CC(c1ccc(F)cc1)C2 (stereo not given)	none (no result: S1P2 blocker, S1P2 ag)
Cn1c(C(=O)N2CCN(c3ncccn3)CC2)cc2c(=O)n(C)c3ccccc3c21	none
COc1ccc2c(c1)c1nnc(SCC(=O)N3C(C)CCCC3C)nc1n2C (stereo not given)	S1P2 ag 19
CC(C)N1C(=O)S/C(=C/c2cccnc2)C1=O	none
CCN(CC)C(=O)CSc1nc(OC)cc(=O)[nH]1	none (no result: S1P2 blocker, S1P2 ag)
O=c1[nH]c(-c2ccco2)nc2sc3c(c12)CCCC3	none (no result: S1P2 blocker, S1P2 ag)
CCC1CC2CC(NC(C)=O)C1C2 (stereo not given)	none
CCc1ccc2ncc(S(=O)(=O)c3ccc(C)c(C)c3)c(N3CCCC3)c2c1	none (no result: S1P2 blocker, S1P2 ag)
CCc1nc(N2CCN(Cc3ccc4c(c3)OCO4)CC2)c2oc3ccccc3c2n1	none
Cc1cccc2sc(NNC(=O)c3ccc(S(=O)(=O)N4CCCC(C)C4)cc3)nc12 (stereo not given)	GALR2 agonist 5.2 (no result: S1P2 blocker, S1P2 ag)
N#CCCCSc1nnnn1-c1cccc(Cl)c1	none
COc1ccc(OC)c(NC(=O)C(=O)NCCC2=CCCCC2)c1	none (no result: S1P2 blocker, S1P2 ag)
CSc1ccccc1N=CC1=C(O)CC(C)(C)CC1=O	GALR2 blocker 36
Cc1cc(-n2c(C)cc(C(=O)CSc3ncnc4ccccc34)c2C)no1	S1P2 blocker 60
COc1ccc(-n2nc(C(=O)Nc3ccc4c(c3)OCO4)c3ccccc3c2=O)c(OC)c1	none (no result: S1P2 blocker, S1P2 ag)
Cc1ccc2nc(-c3ccc(SCC(=O)Nc4nnc(C)s4)nc3)[nH]c2c1	GALR2 agonist 5.3 (no result: S1P2 blocker, S1P2 ag)
CCN(CC)S(=O)(=O)c1ccc(N2CCOCC2)c(NC(=O)c2c3c(nc4ccccc24)CCC3)c1	none (no result: S1P2 blocker, S1P2 ag)
CS(=O)(=O)c1nc(-c2ccccc2)cc(C(F)(F)F)n1	GALR2 blocker 54 (no result: S1P2 blocker, S1P2 ag)
COc1ccc(Cn2c(-c3ccc(C)cc3)nc3c(c(=O)c4ccccc4n3C)c2=O)cc1	GALR2 agonist 5.1 (no result: S1P2 blocker, S1P2 ag)
COc1cccc(Nc2nc(-c3ccc4c(c3)OCCO4)cs2)c1	S1P2 ag 41
O=C(N/C(=C/c1cccc([N+](=O)[O-])c1)C(=O)N1CCCCC1)c1cccs1	none (no result: S1P2 blocker, S1P2 ag)
CCOC(=O)Nc1ccc2c(c1)N(C(=O)CCN(C)C)c1ccccc1S2	GALR2 blocker 30
COc1ccc(CNC(=O)c2c(N)n(CCCN3CCOCC3)c3nc4ccccc4nc23)cc1	GALR2 agonist 32, S1P2 ag 39
Nc1nc2c3ccccc3nc(C3CC3)n2n1	S1P2 ag 24
O=C(Nc1ccn(-c2ccccc2)n1)c1ccccc1Br	none (no result: S1P2 blocker, S1P2 ag)
COc1cc(/C=N\Nc2nc3ccccc3[nH]2)cc(OC)c1OC	none
CCOc1ccccc1NC(=O)COC(=O)CSc1ccc(Cl)cc1	none (no result: S1P2 blocker, S1P2 ag)
COc1ccc(NC(=O)c2cccc(F)c2)cc1Cl	none
Cn1c(C(=O)N2CCCC2)cc2c(=O)n(C)c3ccccc3c21	S1P2 ag 21
COc1cc2c(cc1OC)C(c1ccc(-c3ccc(Cl)cc3Cl)o1)=NCC2	S1P2 ag 34
CCOC(=O)c1cc(-c2ccc3c(c2)OCCO3)nc2c1c(C)nn2CCC#N	GALR2 agonist 7.1
CCC(C)C1NC(=S)N(C2CCCCC2)C1=O (stereo not given)	none
N#CCCS(=O)(=O)c1nnnn1-c1ccccc1	S1P2 blocker 64, GALR2 blocker 59
CC1=C(C(=O)Nc2ccccc2)C(c2ccc(C)cc2)N=C(Nc2nc3ccccc3o2)N1 (stereo not given)	none
COc1cc(C2NC(=S)NC(O)(C(F)(F)F)C2C(=O)c2cccs2)cc(OC)c1O (stereo not given)	none (no result: S1P2 blocker, S1P2 ag)
Cc1ccc2sc(NC(=O)c3ccc(N4C(=O)CCC4=O)cc3)nc2c1C	GALR2 agonist 6.7 (no result: S1P2 blocker, S1P2 ag)
COc1ccc(CONS(=O)(=O)c2ccc(NC(C)=O)cc2)cc1Cl	none
O=[N+]([O-])c1ccc(N/N=C/c2cn(-c3ccccc3)nc2-c2ccccc2)cc1	S1P2 blocker 67
COc1ccc(-c2cc(C#N)nc(Oc3ccc(Cl)cc3)n2)cc1	none (no result: S1P2 blocker, S1P2 ag)
O=C(O)c1ccc2c(c1)C(=O)N(c1ccc(Cl)cn1)C2=O	none
Cc1cc(C)cc(OCC(=O)NNC(=O)CCC(=O)NCc2ccccc2)c1	none
CCN(CC)c1ccc(/C=N/N(c2ccccc2)c2ccccc2)c(O)c1	none (no result: S1P2 blocker, S1P2 ag)
CCCCNc1cc(=O)n(C)c(=O)[nH]1	S1P2 ag 38
Cc1cc(C)n(CC(O)Cn2c3ccccc3c3ccccc32)n1 (stereo not given)	none
O=C(NCCN1CCN(Cc2ccccc2)CC1)C1CC(=O)N(C2CCCC2)C1 (stereo not given)	none
CC(OC(=O)c1ccc(NS(=O)(=O)c2cccs2)cc1)C(=O)N(C)C1CCCCC1 (stereo not given)	none (no result: S1P2 blocker, S1P2 ag)
CCOC(=O)c1cnc(-n2nc(C)cc2C)nc1NC1CCCCC1	S1P2 blocker 91
C=CCNC(=O)c1ccccc1NC(=O)Cc1ccccc1[N+](=O)[O-]	none (no result: S1P2 blocker, S1P2 ag)
O=C(Nc1ccccc1)c1ccccc1NC(=O)C1CCCCC1	none
COc1ccc(CC(=O)Nc2cccc(-c3nnc(-c4cccc(C)c4)o3)c2)cc1OC	GALR2 blocker 28 (no result: S1P2 blocker, S1P2 ag)
CCOC(=O)Cc1c(C)c2ccc(N(CC)CC)cc2oc1=O	GALR2 agonist 19, S1P2 ag 20
CCCCC1NC(=S)N(C2CCCCC2)C1=O (stereo not given)	GALR2 agonist 7.1 (no result: S1P2 blocker, S1P2 ag)
CC(C)Cn1c(N)c(C(=O)COC(=O)c2ccc3ccccc3n2)c(=O)n(C)c1=O	S1P2 ag 22
O=c1c2c(-c3ccccc3)csc2ncn1/N=C/c1c2ccccc2cc2ccccc12	S1P2 ag 18
CCn1c2ccccc2c2nc3ccccc3nc21	S1P2 ag 19
COc1cc2c(cc1OC)C(COc1ccc3c(C)cc(=O)oc3c1)N(C(=O)c1ccco1)CC2 (stereo not given)	S1P2 ag 21
c1ccc(C(c2ccccc2)N2CCN(c3nc4ccccc4n4cnnc34)CC2)cc1	S1P2 ag 24
CCCc1nc2ccccc2c(C(=O)OCC(=O)Nc2cccc(S(=O)(=O)N3CCOCC3)c2)c1CC	S1P2 ag 19
CCOC(=O)c1cc(CC)sc1NC(=O)c1cc(OC)c(OC)c(OC)c1	S1P2 ag 16
CCOc1ccc(-c2nc(-c3ccncc3)no2)cc1OCC	none
CCCN(CCC)C1=CC(=[N+]2CCCC2)CC(C)(C)C1	none (no result: S1P2 blocker, S1P2 ag)

Screening data deposited in PubChem BioAssay by The Scripps Research Institute Molecular Screening Center.
